Laboratory results taken from PubChem BioAssay AID1851 (National Center for Advancing Translational Sciences (NCATS), 2009).
Hit rate of the full screen: of about 16,000 compounds, about 2,600 (16%) were called active. Roughly 20% stayed inconclusive and do not appear here. The list is a sample of the results. Values without a mark were called inactive. Calls follow the shape of the dose curve; as a rule, active = well fitted curve in the direction sought with a large enough effect; inconclusive = small, poorly fitted or top-dose-only effect, or effect the other way; inactive = no such curve, though single readings can be large or run the other way.

molecular target: Cytochrome P450 2D6 (Homo sapiens) (UniProt P10635); assay: Cytochrome panel assay with activity outcomes; details: recombinant CYP, pro-luciferin dealkylation, luminescence, p450-cyp2d6; series mostly up to 57.1 µM; activity, negative = inhibition: at the top concentration
Sequence (P10635 whole entry, looked up): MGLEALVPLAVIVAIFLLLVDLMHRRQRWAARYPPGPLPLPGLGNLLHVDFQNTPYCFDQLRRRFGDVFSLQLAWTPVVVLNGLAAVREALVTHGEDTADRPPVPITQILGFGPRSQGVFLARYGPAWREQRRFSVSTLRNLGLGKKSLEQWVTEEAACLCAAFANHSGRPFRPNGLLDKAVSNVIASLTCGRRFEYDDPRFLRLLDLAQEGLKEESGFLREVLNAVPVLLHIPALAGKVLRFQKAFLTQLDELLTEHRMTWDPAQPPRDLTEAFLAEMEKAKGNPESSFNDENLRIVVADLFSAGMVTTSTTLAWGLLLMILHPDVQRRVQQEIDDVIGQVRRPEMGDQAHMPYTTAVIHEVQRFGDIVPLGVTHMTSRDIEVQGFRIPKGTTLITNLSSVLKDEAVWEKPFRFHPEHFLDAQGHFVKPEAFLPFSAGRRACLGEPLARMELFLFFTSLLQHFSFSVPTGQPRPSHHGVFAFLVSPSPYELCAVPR
% is scaled to controls: 0 for no effect and ±100 for the full control effect.

With `COc1cccc2c(=O)c(C(=O)NCc3cccs3)c[nH]c12` the AC50 was 12.6 µM (active).
`CCOc1cc(C)c(S(=O)(=O)Nc2ccc3cn[nH]c3c2)cc1C` was tested, and the AC50 was 0.631 µM (active).
In the case of `CCOC(=O)c1ccc(S(=O)(=O)Nc2ccc3cn[nH]c3c2)cc1`, the AC50 is reported as 12.6 µM (active).
`CCCC(C(=O)Nc1nccs1)c1ccccc1` (stereo unspecified) was tested, and the AC50 was 25.1 µM (active).
For `c1ccc(-n2cnc3cc(NCc4cccs4)ccc32)cc1`, the AC50 was 1.12 µM (active).
With `Cc1ccccc1CS(=O)(=O)Cc1ccc(C(=O)NCc2cccnc2)o1` the AC50 was 10 µM (active).

Compared with `COc1ccc(C(=O)c2c[nH]c(C(=O)NCc3cccs3)c2)cc1`, `COc1ccc2nc3oc(C(=O)NCc4cccs4)cc3cc2c1` is lower in “activity, negative = inhibition” value: 3.32% for the first, -14% for the second.

First: O=C1CC(=O)N(CCc2ccc(F)cc2)C(=O)N1
Second: COC(=O)[C@@]1(Cc2ccc(F)cc2)[C@@H]2C(=CC(=O)[C@H]2CC(=O)C(=O)N(C)C)CN1C(=O)c1ccccc1
The “activity, negative = inhibition” value of the first is lower: -6.64% for the first, 0.486% for the second.

Going from `COc1ccc(-n2c(=O)cnc3cnc(N(C)C)nc32)cc1` to `O=c1cnc2cnc(Nc3ccccc3)nc2n1Cc1cccs1`, the “activity, negative = inhibition” value falls from 3.84% to -1.11%.

First: COc1ccccc1/C=C/C(=O)c1c2c(c(C)[nH]c1=O)CCCC2
Second: COC(=O)Cc1cc(=O)n2[nH]c(C)c(-c3ccccc3)c2n1
The “activity, negative = inhibition” value of the first is higher: -1.51% for the first, -5.33% for the second.

First: Cc1cc(C)n2nc(SCc3cc(=O)oc4ccc5ccccc5c34)nc2n1
Second: CCO/C(C)=N/n1c2nc3ccccc3nc2c2c(=O)n(CC(C)C)c(C)nc21
The “activity, negative = inhibition” value of the first is lower: -9.53% for the first, 18.8% for the second.

First: CC(=O)Nc1cc(S(=O)(=O)Nc2ccccc2)c(C)cc1C
Second: Cc1cc(N)ccc1NC(=O)c1ccccc1
The “activity, negative = inhibition” value of the first is lower: -11.4% for the first, 14% for the second.

Compared with `Cc1cc(NC(=O)COC(=O)c2ccc(NS(=O)(=O)c3ccc(C)c(C)c3)cc2)no1`, `CCOC(=O)c1sc(NS(=O)(=O)c2ccccc2)nc1C` is higher in “activity, negative = inhibition” value: -14.2% for the first, 0.864% for the second.

Compared with `C/C(O)=C\c1nc2ccccc2oc1=O`, `CCCCn1c(SCC(=O)Nc2nccs2)nc2ccccc2c1=O` is higher in “activity, negative = inhibition” value: -0.0426% for the first, 7.1% for the second.

Compared with `O=C(O)c1ccccc1C(=O)Nc1nccs1`, `Cc1cc(=O)oc(C)c1C(=O)NCc1cccnc1` is higher in “activity, negative = inhibition” value: -21.5% for the first, -3.68% for the second.

Going from `O=C(NCC1CCCO1)c1cc(-c2ccc(Cl)cc2Cl)on1` (stereo unspecified) to `Cc1cccc(CS(=O)(=O)Cc2ccc(C(=O)NCc3ccco3)o2)c1`, the “activity, negative = inhibition” value rises from -13.5% to 9.08%.

Compared with `Cc1cccc(Sc2c([N+](=O)[O-])ncn2C)n1`, `O=C(O)[C@H]1CCCNC1` is lower in “activity, negative = inhibition” value: 28.4% for the first, 14.9% for the second.

First: NCS(=O)(=O)O
Second: Cn1c(=S)c2[nH]c(SCCCc3ccccc3)nc2n(C)c1=O
The activity, negative = inhibition of the first is higher: 6.1% [at 11.4 µM] for the first, -0.099% [at 11.4 µM] for the second.

`Cc1c(C)c2c(c(C)c1O)CC[C@@](C)(CCC[C@@H](C)CCC[C@@H](C)CCCC(C)C)O2` was tested, and the “activity, negative = inhibition” value was 14.1% [at 25.6 µM].
